The values below come from PubChem BioAssay (EPA / NIEHS).

Activity calls are given as the source filed them. How the source made its calls: active means hit-call score of the fitted dose curve at least 0.9, where 1 is the maximum; inactive means score below 0.9.

Read-out in this experiment: Apolipoprotein A-V (APOA5) gene, APOA5 (gene 116519)
Kind of experiment: LTEA_HepaRG_APOA5: Life Technologies and Expression Analysis (LTEA) Assay for Apolipoprotein A-V (APOA5) gene using HepaRG (AID 2283474). The settings on record: mRNA level, 48 h; actives raise or lower the signal. As to the method: LTEA_HepaRG is a cell based, multiplexed-readout assay that uses HepaRG, a human liver cell line, with measurements taken at 48 hours after chemical dosing on a 96-well plate.LTEA_HepaRG_APOA5 is one of 102 assay component(s) measured in the LTEA HepaRG cell culture assay. It is a marker of Steatosis.Data from the assay component LTEA_HepaRG_APOA5 was analyzed into 1 endpoint. This assay endpoint, LTEA_HepaRG_APOA5, was analyzed with bidirectional fitting relative to DMSO as the negative control and baseline of activity. Using a type of inducible reporter, measures of mRNA induction for gain or loss-of-signal activity can be used to understand regulation of transcription factor activity. To generalize the intended target to other relatable targets, this assay endpoint is annotated to the apolipoprotein intended target family, where the subfamily is Steatosis.
A total of 1060 chemcials from the ToxCast library were tested in eight-point concentration-response experiments. Cell culture and cytotoxicity assays were conducted at Thermo Fisher Scientific's Custom Services facility (Madison, WI). A single lot of human HepaRG cells (Thermo Fisher Scientific, Frederick, MD) was used for the cell culture experiments. 96-well format collagen type I coated plates of human HepaRG cells were prepared using established methods. Briefly, cryopreserved HepaRG cells were thawed, plated at a density of approximately 100,000 cells/well in HepaRG Thaw, Plate, and General Purpose media (HPRG770, Thermo Fisher Scientific), and incubated for 48 hours. 0.5% DMSO was selected as vehicle control to balance the requisite need of DMSO in HepaRG cultures to maintain differentiation (for example, baseline metabolism, proportions of hepatocytes vs. cholangiocytes), while enabling further hepatic receptor pathway activation (for example, PXR and CAR) in response to chemical exposure. 48 hours after plating, the culture medium was replaced with HepaRG Serum-Free Incudtion Media. Cells were exposed to each test chemical in duplicate and maintained in CO2 incubators for another 48 hours. Chemical plates were thawed to room temperature and 200x concentrations of treatment groups were prepared. 8-point conentration-reponse curves were made with the highest exposure at 100 uM, followed by half-log dilutions, all in 0.5% DMSO. Each test plate contained variouse controls, induction positive controls (1mM phenobarbital), cytotoxicity positive controls ([…] aflatoxin B1), vehicle controls (0.5% DMSO), and total lysis controls (0.5% DMSO). Cell morphology images were taken using an Essen IncuCyte FLR automated microscope, with six 96-well plates imaged in about 24 minutes. Images were captured and exported and JPEG files. Spent culture media was transfered to black-well plates for the LDH assay, and remaining media was sorted at -80 C for later use. Cells were treated with RLT buffer and frozen until shipped for gene expression analysis. Total RNA was isolated from the cell suspension in 75 uL of Buffer RLT (Qiagen, Germantown, MD 20874) by Quintiles/Expression Analysis (Durham, NC) using a custom isolation procedure. Total RNA from each plate well was transferred to a preamplification plate. Fluidigm's 96.96 Dynamic ArrayTM (Fluidigm, Amsterdam, the Netherlands) technology was used for gene expression analyses by quantitative reverse transcription polymerase chain reaction (qRT-PCR, performed by Quintiles/Expression Analysis, Durham, NC)89. Standard TaqManTM Assays (Applied Biosystems/ThermoFisher Scientific, Foster City, CA) were used to assess the expression of 93 genes selected based on their selectivity and sensitivity to important hepatic receptors known to be modulated by environmental chemicals; importance in human hepatocyte functionality; and hepatotoxicity. […]
For `CC1(C)C(=O)N(Cl)C(=O)N1Cl`, the compound was classed as inactive.

In the case of `CC(=O)c1ccccc1`, the outcome was inactive.

With `OCC(CO)(CO)CO`, the compound was classed as inactive.

`CC(C)CCCCCCOC(=O)C1CCCCC1C(=O)OCCCCCCC(C)C` (stereo not given): the AC50 was 0.00316 µM (active).

Turning to `Cn1cc[nH]c1=S`, the call was inactive.

For the compound `CC(C)C(=O)Nc1ccc([N+](=O)[O-])c(C(F)(F)F)c1`, the AC50 is 65.9 µM (active).

In the case of `COCc1nnc(-c2ccc[n+]([O-])c2)n1-c1c(Cl)c(Cl)cc2[nH]c(=O)c(=O)[nH]c12`, the outcome was inactive.

With `OCCOCCOCCO`, the compound was classed as inactive.

`COc1cc2c(c(OC)c1OC)-c1ccc(OC)c(=O)cc1[C@@H](NC(C)=O)CC2`: the AC50 was 0.138 µM (active).

Consider `CCN(CC)C(=S)SSC(=S)N(CC)CC`, for which the compound was called inactive.

For the compound `O=C(O)c1ccc2c(c1)nc(C(=O)NC1CCN(C3CC3)CC1)n2Cc1cc(-c2ccc(Cl)s2)on1`, the compound was classed as inactive.

Take `CCCCCCCC1CCC(=O)O1` (stereo not given): the compound was called inactive.

Regarding `CCCCCCCCCCCCCCO`, the compound was called inactive.

Take `CCc1cccc(CC)c1N`: the compound was classed as inactive.

Take `NC(=O)N(O)[C@@H]1COc2cc(OCc3ccccc3)ccc21`: the outcome was inactive.

As for `CCc1ccc(O)c(C(C)(C)C)c1`, the compound was classed as inactive.

Turning to `O=C(O)c1cccc(C(=O)O)c1`, the outcome was inactive.

`Nc1ccn([C@@H]2O[C@H](CO)[C@@H](O)[C@@H]2O)c(=O)n1`: the result was inactive.

As to `COc1cc(C(C)C)c2c(c1)S(=O)(=O)N(COc1cc(=O)n3cccc(OCCN4CCCCC4)c3n1)C2=O`, the AC50 is 22.6 µM (active).

On to `CCCCCCCCCCCCCCCCOS(=O)(=O)O`, for which the outcome was inactive.

As for `CCOc1ccc2[nH]cc(C(=O)NCc3ccccc3)c(=O)c2n1`, the call was inactive.

On to `c1ccc2c(c1)-c1cccc3c1c-2cc1ccccc13`, for which the AC50 was 13.4 µM (active).

Consider `CCn1nc(C)c2c1C(=O)NCC(c1ccc(O)cc1)=N2`, for which the outcome was inactive.

Regarding `CCCCCCCC/C=C\CCCCCCCC(=O)OC[C@@H](O)[C@H]1OC[C@H](O)[C@H]1O`, the call was inactive.

Regarding `C=CN1CCCC1=O`, the call was inactive.

Take `CCCc1ccccc1`: the compound was called inactive.

Regarding `OCc1ccccc1`, the call was inactive.

Turning to `c1ccc2ncccc2c1`, the result was inactive.

As to `CCCOc1ccc(S(=O)(=O)N2CCN(CC)CC2)cc1-c1nc2c(CC)n(Cc3ccccn3)nc2c(=O)[nH]1`, the result was inactive.

Turning to `OC(Cn1cncn1)(Cn1cncn1)c1ccc(F)cc1F`, the compound was called inactive.

As for `O=C(O)[C@H](O)[C@@H](O)C(=O)O`, the compound was called inactive.

With `NC(=O)N1c2ccccc2C=Cc2ccccc21`, the outcome was inactive.

As for `C[C@]12C=CC(=O)C=C1CC[C@H]1[C@@H]3C[C@@H](O)[C@](O)(C(=O)CO)[C@@]3(C)C[C@H](O)[C@@]12F`, the result was inactive.

Take `c1ccc(C(O[C@@H]2CCCN(CCc3ccc4c(c3)OCO4)C2)c2ccccc2)cc1`: the compound was called inactive.

Take `C[C@@H](Oc1ccc(CNC(=O)c2cccnc2Oc2ccc3c(c2)OCO3)c(F)c1)C(=O)O`: the compound was classed as inactive.

For the compound `CCCCCOC(C)=O`, the compound was called inactive.

For `OCCNCCO`, the compound was called inactive.

In the case of `CCCC(CCC)C(=O)O`, the result was inactive.

Turning to `CCCCCCCCCC`, the compound was called inactive.

Turning to `CCCCOC(=O)c1ccccc1`, the call was inactive.

Usually AC50 stands for the concentration at which the activity in the assay is half-maximal.
